Source: PubChem BioAssay
Where “and” joins values, the source holds several entries; their conditions need not be identical. Identical values can stand only once. Calls of active or inactive are those of the source.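 The calls were made as follows, unless noted: active = thallium flux through the channel raised or lowered by more than 3 SD from vehicle-only wells, actives on both sides; inactive = the rest.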

Tests used:
[1] = P. berghei load reduction in hepatocytes – cell-based, HepG2, luciferase luminescence, HepG2 viability, primary screen (AID 624349; in the data active = parasite load remaining mostly below about 12%, no sharp cut-off; inactive = mostly above about 10%;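 also: 100% = mean of DMSO negative control wells on the same plate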); details: P. berghei liver stage in HepG2, luciferase luminescence, concentration not given here; parasite load remaining: stronger effect = lower value; viability: measured here: HepG2 viability without parasites
[2] = signal quenchers or enhancers, Cy5 substrate/SSB – biochemical, NIH Clinical Collection, E. coli SSB, artefact control for HCV NS3 helicase inhibitor project (AID 743268; call rule not given here); details: Cy5-oligo bound E. coli SSB, fluorescence interference
[3] = system: Hepatitis C virus NS3 helicase; experiment: blockers of NS3h binding to DNA – biochemical, fluorescence polarization, NIH Clinical Collection, primary screen (AID 743270; call rule not given here); details: NS3 helicase binding to Cy5-dT15 DNA, stronger effect = higher value, concentration not given here
[4] = biological target: Single-stranded DNA-binding protein (Escherichia coli (strain K12)) (UniProt P0AGE0); experiment: SSB-ssDNA binding inhibitors – biochemical, fluorescence polarization, NIH Clinical Collection, counter-screen for HCV NS3 helicase inhibitor project (AID 743271; in the data active = inhibition above about 28%); details: E. coli SSB-DNA binding, stronger effect = higher value, concentration not given here
[5] = compounds distorting NS3 helicase fluorescence signal – biochemical, NIH Clinical Collection, artefact control for HCV NS3 helicase inhibitor project (AID 743272; call rule not given here;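 also: HCV NS3 helicase with a Cy5 labelled single stranded DNA probe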); details: fluorescence interference counterscreen, HCV NS3 helicase assay; stronger effect = lower value
[6] = modulation of C. elegans fzo-1 (AID 1259413; call rule not given here;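 also: fzo-1 mutant C. elegans worms in liquid wells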); details: C. elegans fzo-1 modulator screen, mean read-out; stronger effect = higher value
[7] = EMT-state selective cytotoxicity in co-culture – imaging, PC-3E GFP, TEM4-18 mCherry, primary screen (AID 1345086;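 active = compounds killing one labelled cell type while sparing the other, by normalised counts and ratio limits, not self-fluorescent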;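 as to all read-outs here: cells exposed to compound for 72 h before imaging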;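 as to red/green cell ratio (normalised): normalised mesenchymal count divided by normalised epithelial count so high means epithelial killing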); details: PC-3E GFP / TEM4-18 mCherry co-culture, imaging cell counts, at 1 µM; for red/green cell ratio (normalised): actives lie on both sides, counts scaled to control wells, 1 = unselective
F380Y = experiment: BK channel mutant inhibitors and activators – cell-based, U2OS BacMam, thallium flux, beta subunits, selectivity assay, profiling panel (AID 1259406); details: U2OS BacMam BK variants, at 30 µM;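 also: initial slope of Thallos dye fluorescence rise after thallium is added; log ratio against the mean of 0.3% DMSO vehicle wells on the same plate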
F380Y/beta1 = experiment: as above; details: U2OS BacMam BK variants, at 30 µM
F380Y/beta2Delta = experiment: as above; details: U2OS BacMam BK variants, at 30 µM
F380Y/beta4 = experiment: as above; details: U2OS BacMam BK variants, at 30 µM
[8] = biological target: Calcium-activated potassium channel subunit alpha-1 (Homo sapiens) + Leucine-rich repeat-containing protein 26 (Homo sapiens) (UniProt Q12791+Q2I0M4); experiment: as above; details: U2OS BacMam BK variants, F380Y/Slo1WT/gamma1, at 30 µM
R275C = experiment: as above; details: U2OS BacMam BK variants, at 30 µM
R275C/beta1 = experiment: as above; details: U2OS BacMam BK variants, at 30 µM
R275C/beta2Delta = experiment: as above; details: U2OS BacMam BK variants, at 30 µM
R275C/beta4 = experiment: as above; details: U2OS BacMam BK variants, at 30 µM
R275C/Slo1WT/beta2 = experiment: as above; details: U2OS BacMam BK variants, at 30 µM
[9] = MELAS cybrid and Rieske KO viability enhancers – cell-based, MELAS cybrids, Rieske KO mouse fibroblasts, CellTiter-Glo, primary screen (AID 1508586;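 active = mean z-score across replicates of 1.96 or higher in either the MELAS or the Rieske mutant cell line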;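 also: z relative to plate mean and SD of compound and empty wells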); details: low glucose
[10] = drug combination growth inhibition, ovarian cancer – cell-based, oncology-focused library, rucaparib conditional, profiling panel (AID 1508598;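 active = normalized viability below 100% at a tested concentration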); details: patient-derived ovarian cancer cells, CellTiter-Glo viability, 144 h, stronger effect = lower value
[11] = viability loss with induced miR-34 in A549 – imaging, A549 dox-inducible miR-34, nuclei and caspase counts, primary screen (AID 1347080;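 active = compounds whose cell count with miR-34 switched on is under 0.7 times the count with it off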); details: A549 miR-34 inducible, Hoechst nuclei count, 48 h
[12] = measured here: epithelial PC-3E GFP cell survival
[13] = measured here: mesenchymal TEM4-18 mCherry cell survival
[14] = MELAS cybrid survival, CellTiter-Glo 48 h, stronger effect = higher value
[15] = Rieske KO mouse fibroblast survival, CellTiter-Glo 72 h

Sequence of Calcium-activated potassium channel subunit alpha-1 (Homo sapiens) + Leucine-rich repeat-containing protein 26 (Homo sapiens) (Q2I0M4 whole entry, looked up, one chain of several): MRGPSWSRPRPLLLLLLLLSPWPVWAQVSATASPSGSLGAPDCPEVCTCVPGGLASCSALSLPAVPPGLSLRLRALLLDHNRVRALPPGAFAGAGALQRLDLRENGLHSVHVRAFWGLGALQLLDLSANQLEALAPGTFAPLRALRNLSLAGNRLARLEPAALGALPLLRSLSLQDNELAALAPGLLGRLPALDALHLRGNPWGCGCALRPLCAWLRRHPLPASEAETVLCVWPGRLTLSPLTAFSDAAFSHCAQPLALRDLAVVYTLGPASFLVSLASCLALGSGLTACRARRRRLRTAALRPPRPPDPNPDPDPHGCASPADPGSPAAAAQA

CN1CC(=O)N2[C@H](c3ccc4c(c3)OCO4)c3[nH]c4ccccc4c3C[C@@H]2C1=O
1.08: normalised cell number [7, 12]
1.07: normalised cell number [7, 13]
active: log fold change Tl+ flux (R275C/beta1) 0.198
inactive: parasite load remaining [1] 101% | fluorescence ratio [2] 1 | inhibition [3] -0.4% | inhibition [4] -0.1% | fluorescence ratio [5] 1 | mean signal [6] 261 | red/green cell ratio (normalised) [7] 1 | log fold change Tl+ flux (F380Y) 0.0711 | log fold change Tl+ flux (F380Y/beta1) 0.0938 | log fold change Tl+ flux (F380Y/beta2Delta) 0.00366 | log fold change Tl+ flux (F380Y/beta4) 0.0361 | log fold change Tl+ flux [8] -0.0237 | log fold change Tl+ flux (R275C) -0.0348 | log fold change Tl+ flux (R275C/beta2Delta) 0.0543 | log fold change Tl+ flux (R275C/beta4) 0.0558 | log fold change Tl+ flux (R275C/Slo1WT/beta2) 0.00498
81.8%: viability [1]

O=C1CN2Cc3c(ccc(Cl)c3Cl)N=C2N1
99.2% and 69.6% and 96.5%: viability [1]
active: viability ([10]; at 0.000305 µM, OCI-P5x cells, with rucaparib 20 µM, 100% = cells with rucaparib alone) 98.8% | viability ([10]; at 0.000305 µM, OCI-P5x cells, without rucaparib) 72% | viability ([10]; at 0.0195 µM, OCI-P5x cells, with rucaparib 20 µM, 100% = cells with rucaparib alone) 99.6% | viability ([10]; at 0.0781 µM, OCI-P5x cells, with rucaparib 20 µM, 100% = cells with rucaparib alone) 94% | viability ([10]; at 0.313 µM, OCI-P5x cells, with rucaparib 20 µM, 100% = cells with rucaparib alone) 90.5% | viability ([10]; at 0.313 µM, OCI-P5x cells, without rucaparib) 92.4% | viability ([10]; at 1.25 µM, OCI-P5x cells, with rucaparib 20 µM, 100% = cells with rucaparib alone) 88.3% | viability ([10]; at 1.25 µM, OCI-P5x cells, without rucaparib) 92.2% | viability ([10]; at 5 µM, OCI-P5x cells, with rucaparib 20 µM, 100% = cells with rucaparib alone) 83.7% | viability ([10]; at 5 µM, OCI-P5x cells, without rucaparib) 85.5%
inactive: parasite load remaining [1] 45.6% and 99.2% and 57.7% | fluorescence ratio [2] 1.06 | inhibition [3] -12.3% | inhibition [4] -7.03% | fluorescence ratio [5] 1.02 | mean signal [6] 210 | red/green cell ratio (normalised) [7] 0.92 | z-score [9, 14] -0.241 and 0.475 and -0.0504 | viability ([10]; at 0.000305 µM, OCI-C5x cells, with rucaparib 10 µM, 100% = cells with rucaparib alone) 111% | viability ([10]; at 0.000305 µM, OCI-C5x cells, without rucaparib) 124% | viability ([10]; at 0.00122 µM, OCI-C5x cells, with rucaparib 10 µM, 100% = cells with rucaparib alone) 113% | viability ([10]; at 0.00122 µM, OCI-C5x cells, without rucaparib) 126% | viability ([10]; at 0.00122 µM, OCI-P5x cells, with rucaparib 20 µM, 100% = cells with rucaparib alone) 100% | viability ([10]; at 0.00122 µM, OCI-P5x cells, without rucaparib) 107% | viability ([10]; at 0.00488 µM, OCI-C5x cells, with rucaparib 10 µM, 100% = cells with rucaparib alone) 115% | viability ([10]; at 0.00488 µM, OCI-C5x cells, without rucaparib) 121% | viability ([10]; at 0.00488 µM, OCI-P5x cells, with rucaparib 20 µM, 100% = cells with rucaparib alone) 106% | viability ([10]; at 0.00488 µM, OCI-P5x cells, without rucaparib) 105% | viability ([10]; at 0.0195 µM, OCI-C5x cells, with rucaparib 10 µM, 100% = cells with rucaparib alone) 111% | viability ([10]; at 0.0195 µM, OCI-C5x cells, without rucaparib) 115% | viability ([10]; at 0.0195 µM, OCI-P5x cells, without rucaparib) 103% | viability ([10]; at 0.0781 µM, OCI-C5x cells, with rucaparib 10 µM, 100% = cells with rucaparib alone) 109% | viability ([10]; at 0.0781 µM, OCI-C5x cells, without rucaparib) 107% | viability ([10]; at 0.0781 µM, OCI-P5x cells, without rucaparib) 101% | viability ([10]; at 0.313 µM, OCI-C5x cells, with rucaparib 10 µM, 100% = cells with rucaparib alone) 125% | viability ([10]; at 0.313 µM, OCI-C5x cells, without rucaparib) 118% | viability ([10]; at 1.25 µM, OCI-C5x cells, with rucaparib 10 µM, 100% = cells with rucaparib alone) 123% | viability ([10]; at 1.25 µM, OCI-C5x cells, without rucaparib) 107% | viability ([10]; at 5 µM, OCI-C5x cells, with rucaparib 10 µM, 100% = cells with rucaparib alone) 122% | viability ([10]; at 5 µM, OCI-C5x cells, without rucaparib) 116% | log fold change Tl+ flux (F380Y) -0.00116 | log fold change Tl+ flux (F380Y/beta1) 0.0415 | log fold change Tl+ flux (F380Y/beta2Delta) 0.0342 | log fold change Tl+ flux (F380Y/beta4) 0.00749 | log fold change Tl+ flux [8] -0.00535 | log fold change Tl+ flux (R275C) -0.0701 | log fold change Tl+ flux (R275C/beta1) -0.00554 | log fold change Tl+ flux (R275C/beta2Delta) -0.00347 | log fold change Tl+ flux (R275C/beta4) -0.00682 | log fold change Tl+ flux (R275C/Slo1WT/beta2) -0.00842
0.79: normalised cell number [7, 13]
0.86: normalised cell number [7, 12]
-0.321 and 0.64 and -0.821: z-score [9, 15]

COC(=O)c1cc(C)nc(Sc2n[nH]c(-c3cc(Cl)cc(Cl)c3)n2)n1
active: log fold change Tl+ flux (F380Y/beta1) 0.0897
inactive: log fold change Tl+ flux (F380Y) -0.0391 | log fold change Tl+ flux (F380Y/beta2Delta) 0.0312 | log fold change Tl+ flux (F380Y/beta4) 0.046 | log fold change Tl+ flux [8] 0.044 | log fold change Tl+ flux (R275C) 0.00719 | log fold change Tl+ flux (R275C/beta1) 0.0447 | log fold change Tl+ flux (R275C/beta2Delta) 0.0581 | log fold change Tl+ flux (R275C/beta4) 0.0071 | log fold change Tl+ flux (R275C/Slo1WT/beta2) 0.059

COc1nc(C)nc(Cl)c1NC1=NCCN1
inactive: parasite load remaining [1] 85.8% and 79.7% | fluorescence ratio [2] 1.09 | inhibition [3] 4.36% | inhibition [4] 5.29% | fluorescence ratio [5] 1.07 | mean signal [6] 246 | z-score [9, 14] -0.211 and 0.715 | log fold change Tl+ flux (F380Y) -0.00461 | log fold change Tl+ flux (F380Y/beta1) -0.0516 | log fold change Tl+ flux (F380Y/beta2Delta) -0.0248 | log fold change Tl+ flux (F380Y/beta4) -0.00507 | log fold change Tl+ flux [8] -0.00669 | log fold change Tl+ flux (R275C) -0.0325 | log fold change Tl+ flux (R275C/beta1) -0.0423 | log fold change Tl+ flux (R275C/beta2Delta) -0.005 | log fold change Tl+ flux (R275C/beta4) -0.00418 | log fold change Tl+ flux (R275C/Slo1WT/beta2) -0.0114
72.6% and 70.2%: viability [1]
0.176 and 0.122: z-score [9, 15]

C[C@H]1O[C@H](O[C@H]2[C@H](O)[C@@H](O)[C@@H](O[C@H]3[C@H](O)[C@@H](O)C(O)O[C@@H]3CO)O[C@@H]2CO)[C@H](O)[C@@H](O)[C@@H]1N[C@H]1C=C(CO)[C@@H](O)[C@H](O)[C@H]1O (some centres not stated)
104% and 111%: viability [1]
inactive: parasite load remaining [1] 61.3% and 108% | fluorescence ratio [2] 1.08 | inhibition [3] 4.36% | inhibition [4] 0.67% | fluorescence ratio [5] 1.03 | mean signal [6] 228 | red/green cell ratio (normalised) [7] 0.91 | fold change ([11]; stronger effect = lower value, cell number ratio, induced over uninduced) 0.866 | log fold change Tl+ flux (F380Y) -0.0255 | log fold change Tl+ flux (F380Y/beta1) 0.0224 | log fold change Tl+ flux (F380Y/beta2Delta) 0.0097 | log fold change Tl+ flux (F380Y/beta4) 0.039 | log fold change Tl+ flux [8] 0.00221 | log fold change Tl+ flux (R275C) -0.0575 | log fold change Tl+ flux (R275C/beta1) -0.00956 | log fold change Tl+ flux (R275C/beta2Delta) -0.0417 | log fold change Tl+ flux (R275C/beta4) -0.0364 | log fold change Tl+ flux (R275C/Slo1WT/beta2) -0.0206
4.27: fold change ([11]; measured here: relative caspase fold change +Dox/-Dox)
1: normalised cell number [7, 13]
12200: cell count ([11]; measured here: total cells without miR-34 induction)
10500: cell count ([11]; measured here: total cells with miR-34 induction, stronger effect = lower value)
1.1: normalised cell number [7, 12]

CN(C)CCCC1(c2ccc(F)cc2)OCc2cc(C#N)ccc21 (configuration not stated)
1.12: normalised cell number [7, 12]
inactive: fluorescence ratio [2] 1.03 and 1.01 | inhibition [3] -5.94% and -0.45% | inhibition [4] -1.64% and 0.29% | fluorescence ratio [5] 0.99 and 1.03 | mean signal [6] 220 | red/green cell ratio (normalised) [7] 1.17 | z-score [9, 14] -0.338 and 0.623 and -0.34 | log fold change Tl+ flux (F380Y) 0.0263 and 0.0749 | log fold change Tl+ flux (F380Y/beta1) 0.0236 and -0.0159 | log fold change Tl+ flux (F380Y/beta2Delta) 0.0311 and 0.0638 | log fold change Tl+ flux (F380Y/beta4) 0.0583 and -0.00121 | log fold change Tl+ flux [8] 0.0169 and -0.0497 | log fold change Tl+ flux (R275C) -0.0255 and -0.00148 | log fold change Tl+ flux (R275C/beta1) 0.0362 and 0.0712 | log fold change Tl+ flux (R275C/beta2Delta) 0.0568 and 0.0646 | log fold change Tl+ flux (R275C/beta4) 0.0241 and 0.0131 | log fold change Tl+ flux (R275C/Slo1WT/beta2) 0.0494 and 0.00231
1.31: normalised cell number [7, 13]
-0.153 and 0.348 and -0.881: z-score [9, 15]
